Sequences and labels used below:
B1: chr16:2708819:2708933:+|3pUTR|ENSG00000167977|unk|FALSE|unique (ssRNA)
RNA: GGGAGUUCUACAGUCCGACGAUCCUCUCUGGGGAGCUGCUGGCCGCUUAGCGUUGUUUGAUUUUUGACCUUGACAUAGUAGAUAGGCUUGUGGUUUUUUUAAUUUAAAGAUAUUAAGACUUAAUUCACUAAAAUUUAUUCUAACAACAGAGGAUUGAGCAUCA
B2: chr16:2708819:2708933:+|3pUTR|ENSG00000167977|unk|total|mutant (ssRNA)
RNA: B1 RNA with U48C, A49C, U76C, A77C, U79C, A80C, U83C, A84C
B3: ENSG00000168615:stop:overlap|stop_codon|ENSG00000168615|stop_codon|NA|stop_codon (ssRNA)
RNA: GGGAGUUCUACAGUCCGACGAUCCUGGCCAGAAUACCCAAAAUAAUUGGCAGAUGUCAAAUUUGGCUUUCUGUGUUUAUUACUAGAGCAUAAACAUUUCUAGUUUUGUUUGAGUGUUUUACAGUCCUUUUUGGCAGUUAGGUACAACAGAGGAUUGAGCAUCA
B4: chr5:6669452:6669553:+|3pUTR|ENSG00000145545|unk|FALSE|unique (ssRNA)
RNA: GGGAGUUCUACAGUCCGACGAUCCAUCUCAUCUGGAGUUUUUAAAUGCCAUUUGUUUCAGUUGUCUUUAACAACAUAAUAAAUAGACUUUGCCAUUUAACAAGGUAGCUCAAAUUCUUUUACUAAUUGUUACAUCGAAACAUUCAACAGAGGAUUGAGCAUCA
B5: chr2:216672738:216672882:-|3pUTR|ENSG00000115461|msi1|FALSE|unique (ssRNA)
RNA: GGGAGUUCUACAGUCCGACGAUCUUCUCUUAGGCUUUUGUUUCUAUUUCAAACAUACUUUCUUGGUUUUCUAAUGGAGUAUAUAGUUUAGUCAUUUCACAGACUCUGGCCUCCUCUCCUGAAAUCCUUUUGGAUGGGGAAAGGCAACAGAGGAUUGAGCAUCA
B6: chr2:96185838:96185916:-|3pUTR|ENSG00000084090|msi1_unk|FALSE|overlapping (ssRNA)
RNA: GGGAGUUCUACAGUCCGACGAUCUGGGAGACUAAUCCUUUUAGAUAGUAGCUUUUUGAUGCUCAAAACAUCACAUUUAAAUUUAGUUUAAAAAUUUUUUAACUUUUGUGUCAAAUAGGAGUUGAGGAAUUGAGCAGGAUUCUACAACAGAGGAUUGAGCAUCA
B7: chr10:98383567:98383797:-|three_prime_utr|ENSG00000119943|control|control|control (ssRNA)
RNA: GGGAGUUCUACAGUCCGACGAUCCCACCCCUGAAUUCCAAGUGCUCCAUUGGAUCAGCUUCCCAGGAAGUUCAGCUUCGGGUUAGUACAUAAGGCCACCACAAUGCUCAAGAAAUUAUUUUAGAAAAAACGUACGAGUUACAUCAACAGAGGAUUGAGCAUCA
B8: chr12:103777333:103777434:-|3pUTR|ENSG00000111696|msi1|total|mutant (ssRNA)
RNA: GGGAGUUCUACAGUCCGACGAUCUCCUGAACAUUUACGGGCUAUGCAUUGGGAACUGCAGGGGCACAGUGAUGGGCAAAGAUCCGCUGCUUCCAGAAGGCUGAUUUCGUGGGCUCCACAAUGGUAAAACGCUGCUGUGAGUGGCAACAGAGGAUUGAGCAUCA
B9: chr7:152122106:152122213:+|3pUTR|ENSG00000178234|unk|total|mutant (ssRNA)
RNA: GGGAGUUCUACAGUCCGACGAUCAGUGGUUUUUAUCUGAUCAGGAACUUGUCAUGAUUUCCUUUCUCCGACUUCACCGGAGACCGUGCUUUAAAAAAAAAAAAAACUUCUAUUAUUUGUUCCGUAUGUUGUAAGCCGAUCAUUCAACAGAGGAUUGAGCAUCA
B10: chr7:152122106:152122213:+|3pUTR|ENSG00000178234|unk|FALSE|unique (ssRNA)
RNA: B9 RNA with C67U, C68A, C76U, C77A, C83U, C84A, C121U, C122A, C135U, C136A
B11: chr14:100278170:100278208:+|3pUTR|ENSG00000100811|msi1_unk|FALSE|overlapping (ssRNA)
RNA: GGGAGUUCUACAGUCCGACGAUCGCUAUCUUAAUUUUGGUUGUAUUCUUUGAUGUUAACACAUUUUGUAUAAUUGUAUCGUAUAGCUGUAUUGAAUCAUGUAGUAUCAAAUAUUAGAUGUGAUUUAAUAGUGUUAAUCAAUUUCAACAGAGGAUUGAGCAUCA
B12: chr17:61865808:61865921:-|3pUTR|ENSG00000108506|unk|FALSE|unique (ssRNA)
RNA: GGGAGUUCUACAGUCCGACGAUCUUCUAUGAGAAUGAGUUUGUAGCUGUUUCAAAUCAUGAAGUGCAUAGUAUCACAUGUGAUAGAAUAUUUAUAACUUUUUAUUAGAUGCUUAAUGUUCAAUUAAGUAAUUUUGAUGUGAAACAACAGAGGAUUGAGCAUCA
B13: chr4:56502255:56502306:+|3pUTR|ENSG00000174780|msi1_unk|FALSE|overlapping (ssRNA)
RNA: GGGAGUUCUACAGUCCGACGAUCAUUUCAGCUGGAGUCUGAAGAUACUUGUUUCUGUUCAAGUCCCACUUUAAAUUAUGUCUUAGGAGACUGAAAGUGGAAUCUUCUGAGCAUUCCUAAAUAUCUGCUUAGAAAUAUCAUGUGCAACAGAGGAUUGAGCAUCA
B14: chr10:121957106:121957207:-|3pUTR|ENSG00000107672|msi1|FALSE|bound_elsewhere (ssRNA)
RNA: GGGAGUUCUACAGUCCGACGAUCUGUAUCGUACAUAUUGUAUGAUUCAACAUUUUUAAAGGCAGAUUGUUUUUAGUAAAAUGUAGCUUUUGAUAGUUAAUAAAUUUGUCAUGGUUGUCUUUGAUUAAAGGAAACUCACCGCCACAACAGAGGAUUGAGCAUCA
B15: chr5:160402147:160402258:-|3pUTR|ENSG00000164609|unk|FALSE|unique (ssRNA)
RNA: GGGAGUUCUACAGUCCGACGAUCAUGGUUUACAUUACCGUUUGUUUUCAUUGUGAUUGCCCCUAUGUAACAAUCAUGAAUAUUAGAUUUUUUAAAUUGUAGAAUAUCCUAAUAUUUAUAGCCAGCAGCUGUUACUUUGUUUGUCAACAGAGGAUUGAGCAUCA
B16: chr11:101890673:101891278:-|three_prime_utr|ENSG00000187151|control|control|control (ssRNA)
RNA: GGGAGUUCUACAGUCCGACGAUCGUAAUGCAAGUUCUACAAUGAUAAUAUAUUAAAGAUUUUUAAAAGUUUAUCUUUUCACUUAGUGUUUCAAACAUAUUAGGCAAAAUUUAACUGUAGAUGGCAUUUAGAUGUUAUGAGUUUCAACAGAGGAUUGAGCAUCA
B17: chr21:14371318:14371404:-|3pUTR|ENSG00000155304|msi1_unk|total|mutant (ssRNA)
RNA: GGGAGUUCUACAGUCCGACGAUCUAUGAAUAACAAUCUGAAGUCUUUUCAUAAAAAAAAUUAAUAAACUUCCGUUGUACAUUCCGCCAGUGUUAUUUGAAGUAUGUAACUUUUAAAAUAUUAAGUGUCUUGUAUGAUCCGAAUCAACAGAGGAUUGAGCAUCA

Positions count from the first letter of the chain named. The full ranking holds about 5,800 sequences; the median of “enrichment r” is about 0.68, and the highest 2% start at about 11. Shown is part of a subset that was picked to be rich in the highest values.

For 17 molecules, binding signal results are on record in publication PMC12136788.

This test has as its target T1, UNK ZnF1-6 (called full-length) (human, UniProt Q9C0B0 30-357).
T1 sequence: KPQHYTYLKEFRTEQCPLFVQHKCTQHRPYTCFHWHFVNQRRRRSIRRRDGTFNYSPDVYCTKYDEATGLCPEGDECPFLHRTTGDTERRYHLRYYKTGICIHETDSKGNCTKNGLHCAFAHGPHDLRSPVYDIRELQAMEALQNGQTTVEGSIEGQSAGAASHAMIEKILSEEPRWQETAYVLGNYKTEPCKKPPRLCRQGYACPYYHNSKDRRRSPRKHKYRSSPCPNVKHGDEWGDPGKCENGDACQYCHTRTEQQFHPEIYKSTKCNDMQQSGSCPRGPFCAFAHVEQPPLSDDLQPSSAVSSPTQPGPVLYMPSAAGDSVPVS
Description: nsRBNS (natural sequence RNA bind-n-seq); RBNS binding buffer (assumed for nsRBNS): 25 mM Tris pH 7.5, 150 mM KCl, 3 mM MgCl2, 0.01% Triton X-100, 500 ug/ml BSA, 20 U/ml SUPERase-In, 4 C; UNK is unkempt and MSI1 is Musashi-1; names of the RNAs are library labels; protein concentration not given here; high values mean tight binding.
The molecule B1 registered a binding signal of 14.8 enrichment R.

B2 gave a binding signal of 2.05 enrichment R.

With B3, the binding signal is 0.532 enrichment R.

In turn, B4 registered a binding signal of 0.535 enrichment R.

Take B5: the binding signal came out at 5.21 enrichment R.

B6 registered a binding signal of 27.5 enrichment R.

As to B7, the binding signal is 2.25 enrichment R.

As to B8, the binding signal was 0.856 enrichment R.

B9 came in with a binding signal of 0.949 enrichment R.

The molecule B10 registered a binding signal of 35 enrichment R.

Regarding B11, the binding signal is 14.1 enrichment R.

Molecule B12 had a binding signal of 2.51 enrichment R.

Regarding B13, the binding signal was 0.869 enrichment R.

On to B14, for which the binding signal turned out to be 13.5 enrichment R.

As for B15, the binding signal worked out at 5.04 enrichment R.

On to B16, for which the binding signal was found to be 5.03 enrichment R.

The molecule B17 registered a binding signal of 0.702 enrichment R.
